Laboratory results from the supplement of paper PMC9694430.

How the values were obtained:
Assay in all cases: thermal shift delta Tm vs DMSO control; higher = stronger stabilization (binding)
Details in all cases: 12.5 µM; protein concentration 2 µM
LOC_OS01G57100-cb003 = test system: LOC_OS01G57100-cb003
Outline: (§1)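 Rice kinase domain constructs, made in E. coli and purified, were placed in 96-well plates at 2 μM in 19.5 μl of 100 mM potassium phosphate pH 7.5, 150 mM NaCl, 10% glycerol and 5 × SYPRO Orange, with compound in DMSO. A temperature ramp from 25°C to 95°C at 0.05°C/s was used for differential scanning fluorimetry. The melting temperature shift is a triplicate mean compared with DMSO-only protein, derived from Boltzmann fits.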

LOC_OS01G60330-cb001 = test system: LOC_OS01G60330-cb001
Outline: as §1

LOC_OS01G60700-cb002 = test system: LOC_OS01G60700-cb002
Outline: as §1

LOC_OS01G63280-cb003 = test system: LOC_OS01G63280-cb003
Outline: as §1

LOC_OS01G67340-cb003 = test system: LOC_OS01G67340-cb003
Outline: as §1

LOC_OS01G70970-cb002 = test system: LOC_OS01G70970-cb002
Outline: as §1

LOC_OS02G07810-cb001 = test system: LOC_OS02G07810-cb001
Outline: as §1

LOC_OS02G08530-cb003 = test system: LOC_OS02G08530-cb003
Outline: as §1

LOC_OS02G14120-cb001 = test system: LOC_OS02G14120-cb001
Outline: as §1

LOC_OS02G17970-cb001 = test system: LOC_OS02G17970-cb001
Outline: as §1

LOC_OS02G45750-cb003 = test system: LOC_OS02G45750-cb003
Outline: as §1

LOC_OS02G54510-cb004 = test system: LOC_OS02G54510-cb004
Outline: as §1

LOC_OS03G04050-cb001 = test system: LOC_OS03G04050-cb001
Outline: as §1

LOC_OS03G12390-cb001 = test system: LOC_OS03G12390-cb001
Outline: as §1

LOC_OS03G27990-cb004 = test system: LOC_OS03G27990-cb004
Outline: as §1

LOC_OS03G50450-cb001 = test system: LOC_OS03G50450-cb001
Outline: as §1

LOC_OS03G50810-cb003 = test system: LOC_OS03G50810-cb003
Outline: as §1

LOC_OS04G35114-cb001 = test system: LOC_OS04G35114-cb001
Outline: as §1

LOC_OS04G38480-cb003 = test system: T1, LOC_OS04G38480-cb003
T1 sequence (whole entry): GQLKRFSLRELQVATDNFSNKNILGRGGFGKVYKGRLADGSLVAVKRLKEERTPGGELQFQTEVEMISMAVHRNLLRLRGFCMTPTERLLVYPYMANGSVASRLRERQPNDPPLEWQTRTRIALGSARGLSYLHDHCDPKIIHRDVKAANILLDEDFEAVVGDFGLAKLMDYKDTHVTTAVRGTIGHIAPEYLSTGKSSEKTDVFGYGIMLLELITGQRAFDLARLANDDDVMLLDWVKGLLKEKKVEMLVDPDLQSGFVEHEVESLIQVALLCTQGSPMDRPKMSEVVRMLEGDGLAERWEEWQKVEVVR
Outline: as §1

LOC_OS04G41100-cb001 = test system: T2, LOC_OS04G41100-cb001
T2 sequence (whole entry): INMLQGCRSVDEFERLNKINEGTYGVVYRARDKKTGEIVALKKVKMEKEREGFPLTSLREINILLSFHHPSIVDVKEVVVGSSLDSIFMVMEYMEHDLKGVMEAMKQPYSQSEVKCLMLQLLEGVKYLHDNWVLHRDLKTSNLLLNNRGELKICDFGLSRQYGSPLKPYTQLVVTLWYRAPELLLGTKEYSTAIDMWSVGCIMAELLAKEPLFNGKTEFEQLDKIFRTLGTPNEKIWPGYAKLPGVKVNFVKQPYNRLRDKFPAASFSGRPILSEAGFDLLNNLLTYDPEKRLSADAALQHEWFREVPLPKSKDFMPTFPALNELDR
Outline: as §1
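Also: purified Escherichia coli-expressed rice kinase domain construct.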

Structure (SMILES) | thermal shift delta Tm (LOC_OS01G57100-cb003) [°C] | thermal shift delta Tm (LOC_OS01G60330-cb001) [°C] | thermal shift delta Tm (LOC_OS01G60700-cb002) [°C] | thermal shift delta Tm (LOC_OS01G63280-cb003) [°C] | thermal shift delta Tm (LOC_OS01G67340-cb003) [°C] | thermal shift delta Tm (LOC_OS01G70970-cb002) [°C] | thermal shift delta Tm (LOC_OS02G07810-cb001) [°C] | thermal shift delta Tm (LOC_OS02G08530-cb003) [°C] | thermal shift delta Tm (LOC_OS02G14120-cb001) [°C] | thermal shift delta Tm (LOC_OS02G17970-cb001) [°C] | thermal shift delta Tm (LOC_OS02G45750-cb003) [°C] | thermal shift delta Tm (LOC_OS02G54510-cb004) [°C] | thermal shift delta Tm (LOC_OS03G04050-cb001) [°C] | thermal shift delta Tm (LOC_OS03G12390-cb001) [°C] | thermal shift delta Tm (LOC_OS03G27990-cb004) [°C] | thermal shift delta Tm (LOC_OS03G50450-cb001) [°C] | thermal shift delta Tm (LOC_OS03G50810-cb003) [°C] | thermal shift delta Tm (LOC_OS04G35114-cb001) [°C] | thermal shift delta Tm (LOC_OS04G38480-cb003) [°C] | thermal shift delta Tm (LOC_OS04G41100-cb001) [°C]
N#Cc1cnc(Nc2cc(NC[C@H]3CNCCO3)c(C(F)(F)F)cn2)cn1 | 0.46 | 1.05 | 1.23 | 0.31 | 0.67 | 1.58 | 0.2 | 0.87 | 2.96 | 0.44 | 3.09 | 0.4 | 0.6 | 0.36 | 0.89 | 0.52 | 1.11 | 1.35 | 1.02 | 0.96
Oc1c2ccccc2c2c3c(cccc13)N=N2 | 1.83 | 9.76 | 1.18 | 2.18 | 6.47 | 6.02 | 1.65 | 3.38 | 5.57 | 0.82 | 8.26 | 0.51 | 0.73 | 5.6 | 3.39 | 2.66 | 2.79 | 6.42 | 2.04 | 1.69
CCN1/C(=C/C(C)=O)Sc2ccc(OC)cc21 | 1.85 | 1.16 | 0.54 | 0.05 | 0.66 | 0.38 | 0.47 | 0.41 | 0.43 | 0.27 | 0.78 | 0.02 | 0.22 | 0.14 | 0.03 | 0.66 | 0.32 | 0.67 | 0.6 | 0.55
Cc1c(C(=O)Nc2ccc(Oc3ccnc4[nH]cc(-c5ccccc5)c34)c(F)c2)c(=O)n(-c2ccc(F)cc2)n1C | 1.48 | 5.65 | 1.25 | 5.92 | 1.81 | 1.29 | 0.68 | 3.76 | 6.85 | 1.44 | 1.92 | -0.32 | 0.37 | 1.39 | 0.47 | 0.52 | 1.79 | 5.04 | 3.56 | 1.06
O=C1NC(=O)C(c2ccccc2[N+](=O)[O-])=C1Nc1ccc(O)c(Cl)c1 | 2.1 | 0.17 | 1.88 | 0.02 | 0.79 | 0.12 | 1.72 | 1.16 | -1.08 | 1.06 | 1.34 | 0.07 | 0.14 | 2.25 | 0.15 | -0.05 | 0.88 | 1.02 | 2.72 | 0.23
CC(C)(C)c1cc(NC(=O)Nc2ccc(Oc3ccnc4[nH]c(=O)cnc34)cc2F)n(-c2ccccc2)n1 | 1.77 | 1.69 | 1.38 | 10.7 | 0.45 | 0.73 | 0.8 | 1.22 | 4.49 | 2.69 | 8.1 | 3.28 | 0.21 | 4.04 | 0.22 | 0.17 | 2.66 | 0.44 | 2.2 | 7.51
